From PubChem BioAssay (NCATS) come the findings set out here.

Values without a mark were called inactive. Records with an inconclusive call do not appear. Calls of active or inactive are those of the source. Calls come from the whole dose curve; as a rule, active = well fitted curve in the direction sought with a large enough effect; inconclusive = small, poorly fitted or top-dose-only effect, or another doubt; inactive = no such curve, though single readings can be large; an effect the other way counts as inactive or inconclusive.

Test [1] deals with Glutathione peroxidase 1 (Homo sapiens) (UniProt P07203). The test can be described thus: Primary qHTS Assay for Inhibitors of Recombinant Selenoprotein Glutathione Peroxidase 1 (GPX1) (AID 1845191). For activity, negative = inhibition: % is set by controls: 0 for no effect and ±100 for the full control effect. Note: nearly all actives have a fitted effect of over 65% in size. In short, it runs like this:
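GR-coupled readout: NADPH consumption tracked by fluorescence, ex 340/em 450 nm, at t=0 and after 15 min at RT. Final mix 10 nM GPX1, 1 mM GSH, 0.5 mM CHP, 0.5 mM NADPH, 100 nM GR, 0.01% BSA, following 30 min enzyme–compound preincubation.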
In general terms: In qHTS, concentration-response curves come from the screen itself.

The target of test [2] is Phospholipid hydroperoxide glutathione peroxidase GPX4 (Homo sapiens) (UniProt P36969). The test can be described thus: Primary qHTS Assay for Inhibitors of Recombinant Selenoprotein Glutathione Peroxidase 4 (GPX4) (AID 1845192). Note: nearly all actives have a fitted effect of over 65% in size. In short, it runs like this:
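Steps: GPX4 plus compound, 30 min RT; add GR/GSH/NADPH master mix; start with cumene hydroperoxide; read 340/450 nm fluorescence at 0 and 15 min. Finals were 200 nM GPX4, 1 mM GSH, 0.5 mM CHP, 0.5 mM NADPH, 100 nM GR.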

For test [3], the target named is Luciferin 4-monooxygenase (Photinus pyralis) (UniProt P08659). The test can be described thus: Primary firefly luciferase (FLuc) qHTS assay for identification of artifact compounds. (AID 1845220). Note: nearly all actives have a fitted effect of over 60% in size. In short, it runs like this:
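Enzymatic FLuc inhibition assay: compounds pre-exposed to luciferin/ATP (10 uM each) for 15 min, then purified P. pyralis enzyme at 10 nM added. Read-out: luminescence at 5 min.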

The test system of test [4] is Nanoluciferase (engineered Oplophorus gracilirostris luciferase). As to the kind of experiment: Primary Nanoluciferase (NLuc) qHTS assay for identification of artifact compounds. (AID 1845222).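 Note: NLuc secreted into diluted conditioned medium of S16 cells; series mostly up to about 54 µM; 0% = DMSO and -100% = no enzyme.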 Summed up:
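S16 cell supernatant NLuc, 1:55; cpds qHTS; 15 min RT dark; Nano-Glo substrate 1:100, 5 min; luminescence; Hill fit of % inhibition.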

Test [5] is described as follows: Primary redox qHTS assay for identification of artifact compounds. (AID 1845223).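 Note: 0% = DMSO and 100% = reference compound.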 In short, it runs like this: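 Redox-cycling detection via DTT (250 uM final) oxidation coupled to Amplex Red (25 uM)/HRP (250 mU/mL) in HBSS. 15 min preincubation plus 30 min after DTT, room temperature. Ex/Em 525/598 nm; 4-parameter Hill fit against DMSO and 10 uM DA3003.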
The nature of test [6]: Primary fluorescence-based thiol-reactive (MSTI) qHTS assay for identification of artifact compounds. (AID 1845221).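 For activity change, negative = thiol reactive: series mostly up to about 54 µM; thiol-reactive compounds lower the probe fluorescence signal.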 Note: nearly all actives have a fitted effect of over 65% in size. Note: potency is the fitted concentration of half-maximal effect. Summed up:
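Probe: MSTI 4 uM, PBS pH 7.4, 2% DMSO. Incubation 1 h, RT, light-protected. Readout fluorescence 525/598 nm.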

The target of test [7] is Cytochrome P450 3A4 (Homo sapiens) (UniProt P08684). The test can be described thus: qHTS for inhibitors of CYP3A4 against the NCATS DSHEA and TCM libraries (AID 1919971).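 Note: % is set by controls: 0 for no effect and ±100 for the full control effect; inhibition lowers luminescence from luciferin made by CYP3A4.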 In short, it runs like this: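 Substances were tested against enzyme with a pro-luciferin substrate; minus-enzyme wells served as background. After NADPH-initiated oxidation (30-45 min, RT), light was generated with P450-Glo reagent.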

Test [8] deals with Cytochrome P450 2D6 (Homo sapiens) (UniProt P10635). As to the kind of experiment: qHTS for inhibitors of CYP2D6 against the NCATS DSHEA and TCM libraries (AID 1919972). Note: % is set by controls: 0 for no effect and ±100 for the full control effect. Summed up: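 qHTS, concentration–response format with most substances from 19.5 nM. CYP2D6 + pro-luciferin substrate, 15 min with compound, then 1x NADPH regen, 30–45 min RT dark. Glo detection 30 min, luminescence. Quinidine control.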
Cytochrome P450 2D6 (Homo sapiens), sequence (P10635 whole entry, looked up): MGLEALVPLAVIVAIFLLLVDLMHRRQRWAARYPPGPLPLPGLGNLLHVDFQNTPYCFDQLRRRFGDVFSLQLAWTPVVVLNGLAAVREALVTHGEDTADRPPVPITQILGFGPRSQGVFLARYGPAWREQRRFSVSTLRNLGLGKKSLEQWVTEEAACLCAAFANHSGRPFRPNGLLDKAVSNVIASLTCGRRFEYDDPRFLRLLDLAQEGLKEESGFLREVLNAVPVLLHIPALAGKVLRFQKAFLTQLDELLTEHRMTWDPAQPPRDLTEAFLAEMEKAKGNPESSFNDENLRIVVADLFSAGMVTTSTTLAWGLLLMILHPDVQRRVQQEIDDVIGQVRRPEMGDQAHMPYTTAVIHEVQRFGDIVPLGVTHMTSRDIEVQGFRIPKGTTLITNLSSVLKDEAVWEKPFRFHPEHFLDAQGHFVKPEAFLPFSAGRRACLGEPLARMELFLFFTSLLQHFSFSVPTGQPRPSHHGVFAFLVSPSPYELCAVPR

Glutathione peroxidase 1 (Homo sapiens), sequence (P07203 whole entry, looked up): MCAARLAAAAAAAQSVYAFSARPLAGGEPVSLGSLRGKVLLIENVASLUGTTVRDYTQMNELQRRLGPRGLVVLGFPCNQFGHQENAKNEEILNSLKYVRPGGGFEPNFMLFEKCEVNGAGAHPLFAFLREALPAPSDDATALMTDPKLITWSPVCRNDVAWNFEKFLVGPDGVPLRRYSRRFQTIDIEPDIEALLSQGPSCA
Phospholipid hydroperoxide glutathione peroxidase GPX4 (Homo sapiens), sequence (P36969 whole entry, looked up): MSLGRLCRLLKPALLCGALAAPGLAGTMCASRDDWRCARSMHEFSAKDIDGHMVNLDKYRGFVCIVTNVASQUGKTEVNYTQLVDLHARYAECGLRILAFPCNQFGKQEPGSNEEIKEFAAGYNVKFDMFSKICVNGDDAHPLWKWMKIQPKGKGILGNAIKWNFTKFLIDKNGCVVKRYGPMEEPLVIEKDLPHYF
Cytochrome P450 3A4 (Homo sapiens), sequence (P08684 whole entry, looked up): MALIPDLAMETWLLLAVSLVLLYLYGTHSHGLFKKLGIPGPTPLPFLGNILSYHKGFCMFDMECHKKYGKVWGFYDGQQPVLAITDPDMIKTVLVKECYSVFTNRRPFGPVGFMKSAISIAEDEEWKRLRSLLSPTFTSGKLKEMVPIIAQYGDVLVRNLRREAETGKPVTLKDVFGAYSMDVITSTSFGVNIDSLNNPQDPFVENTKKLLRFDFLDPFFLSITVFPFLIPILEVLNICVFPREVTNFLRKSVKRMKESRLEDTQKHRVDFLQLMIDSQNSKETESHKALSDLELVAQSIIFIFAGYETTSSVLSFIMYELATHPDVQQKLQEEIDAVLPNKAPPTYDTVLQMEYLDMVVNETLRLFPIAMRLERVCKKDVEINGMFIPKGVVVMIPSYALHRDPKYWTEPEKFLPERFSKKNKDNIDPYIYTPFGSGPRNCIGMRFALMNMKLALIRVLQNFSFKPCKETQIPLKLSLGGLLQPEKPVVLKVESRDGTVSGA

Consider `OC[C@H]1O[C@@H](O[C@H]2[C@H](OCc3ccccc3)O[C@H](CO[C@@H]3OC[C@@H](O)[C@H](O)[C@H]3O)[C@@H](O)[C@@H]2O)[C@H](O)[C@@H](O)[C@@H]1O`, for which the Potency result in test [1], in test [2], in test [3], in test [4] and in test [5] was “inactive” each time.

Turning to `C=CC(C)(C)c1[nH]c2cc3c(cc2c1CC1NC(=O)C2CCCN2C1=O)C=CC(C)(C)O3` (centres undefined), the Potency entry in test [1], in test [2], in test [3], in test [4] and in test [5] was “inactive” each time.

As for `C(#Cc1nc2ncccc2nc1OCCN1CCCC1)c1ccccc1`, the Potency entry in test [1], in test [2], in test [6] and in test [4] was “inactive” throughout.

As for `CC1CC(=O)C2=C(CCC3(O)C(O)c4c(O)cccc4C(=O)C23O)C1` (centres undefined), the Potency entry in test [1], in test [2], in test [3], in test [4] and in test [5] was “inactive” throughout.

`C/C=C/c1ccc(O[C@@H]2O[C@H](CO)[C@@H](O)[C@H](O)[C@H]2O)c(OC)c1`: the Potency entry in test [1], in test [2], in test [3] and in test [5] was “inactive” in each case.

Regarding `CC1(C)CCCC2(C)C1CC=C1C(=O)OC(O)C12O` (centres undefined), the Potency entry in test [1], in test [2], in test [3], in test [4] and in test [5] was “inactive” in each case.

Take `COc1ccc(C2(O)CCC(N3CC[C@@H](NC(=O)CNC(=O)c4cccc(C(F)(F)F)c4)C3)CC2)cn1` (some centres undefined): the Potency entry in test [1], in test [2], in test [6] and in test [4] was “inactive” in each case.

As for `C=CC(C)(O)C(O)CC1C(C)(O)C(O)C(O)C2C(C)(C)CCCC21C` (centres undefined), the Potency entry in test [1], in test [2], in test [6], in test [4] and in test [5] was “inactive” throughout.

Regarding `COc1ncc(Nc2ncc([C@@H](C)N3CCN(S(C)(=O)=O)CC3)cc2-c2nc(C)nc(N)n2)cc1F`, the Potency entry in test [1], in test [2], in test [3], in test [4] and in test [5] was “inactive” throughout.

For the molecule `COC(=O)C1=COC(OC2OC(CO)C(O)C(O)C2O)C2C1C=CC2(O)CO` (centres undefined), the Potency result in test [1], in test [2], in test [3], in test [4] and in test [5] was “inactive” in each case.

For `C/C=C/c1ccc2c(c1)[C@@H](C)[C@H](c1ccc(O)cc1)O2`, the Potency entry in test [1], in test [2], in test [6], in test [4] and in test [5] was “inactive” each time.

As to `C[C@]1(CO)CCC[C@]2(C)C3=C(CCC12)COC3` (some centres undefined), the Potency result in test [1], in test [2], in test [3], in test [4] and in test [5] was “inactive” throughout.

Regarding `CC(C)[N+]1(C)C2CCC1CC(OC(=O)C(CO)c1ccccc1)C2` (centres undefined), the Potency result in test [1], in test [2], in test [3], in test [4] and in test [5] was “inactive” in each case.

On to `COc1cc(-c2ncn(/C=C\C(=O)OC(C)C)n2)cc(C(F)(F)F)c1`, for which the Potency entry in test [1], in test [2], in test [6] and in test [4] was “inactive” in each case.

In the case of `CN1CCN(c2ccc(C(=O)Nc3n[nH]c4ccc(Cc5cc(F)cc(F)c5)cc34)c(NC3CCOCC3)c2)CC1`, the Potency result in test [1], in test [2], in test [3], in test [4] and in test [5] was “inactive” each time.

For the molecule `COC(=O)CC1CC(c2ccc(O)cc2)=NO1` (centres undefined), the Potency result in test [1], in test [2], in test [6], in test [4] and in test [5] was “inactive” throughout.

Turning to `CC(=O)OC[C@@]12C(=O)C[C@@H](C)[C@]3(C[C@@H](c4ccoc4)O[C@H]3OC(C)=O)[C@H]1CCC[C@]21CO1`, the Potency entry in test [1], in test [2], in test [6] and in test [4] was “inactive” each time.

As to `C=C1C[C@]23C[C@H]1CC[C@H]2C1=C[C@H]2OC(=O)[C@@](C)([C@H]1[C@@H]3C(=O)O)[C@H]2O`, the Potency entry in test [1], in test [2], in test [3], in test [4] and in test [5] was “inactive” in each case.

Turning to `C=C1C(O)CC2C(C(=O)O)=COC(O[C@@H]3O[C@H](COC(=O)/C=C/c4ccc(O)cc4)[C@@H](O)[C@H](O)[C@H]3O)C12` (some centres undefined), the Potency result in test [1], in test [2], in test [3], in test [4] and in test [5] was “inactive” throughout.

Turning to `CC1CC[C@]2(C(=O)O)CC[C@]3(C(=O)O)C(=CCC4[C@@]5(C)CC[C@H](OC6OC(C)C(O)C(OC7OC(CO)C(O)C(O)C7O)C6O)C(C)(C)C5CC[C@]43C)C2C1C` (some centres undefined), the Potency entry in test [1], in test [2], in test [3], in test [4] and in test [5] was “inactive” in each case. Moreover, the molecule was classed as inactive in test [7] and in test [8].

For the molecule `COc1ccc(C2(O)c3ccccc3NC(=O)C2O)cc1` (centres undefined), the Potency result in test [1], in test [2], in test [3], in test [4] and in test [5] was “inactive” throughout.

With `C[C@@H]1O[C@@H](O[C@H]2[C@H](OC(=O)[C@]34CCC(C)(C)C[C@H]3C3=CCC5[C@@]6(C)CC[C@H](O[C@@H]7O[C@H](C(=O)O)[C@@H](O)[C@H](O)[C@H]7O[C@@H]7O[C@H](CO)[C@H](O)[C@H](O)[C@H]7O)[C@@](C)(C=O)C6CC[C@@]5(C)[C@]3(C)C[C@H]4O)O[C@H](C)[C@H](O[C@@H]3O[C@H](C)[C@H](O)[C@H](O)[C@H]3O)[C@@H]2O)[C@H](O)[C@H](O)[C@H]1O[C@@H]1OC[C@@H](O)[C@H](O[C@@H]2O[C@H](CO)[C@@H](O)[C@H](O)[C@H]2O)[C@H]1O` (some centres undefined), the activity, negative = inhibition in test [1] is 1.71% [at 9.52 µM]; in test [4] it was 4.73% [at 6.45 µM]. In addition, the outcome in test [2] is “inactive [at 9.73 µM]”. The activity change, negative = thiol reactive in test [6] was 292% [at 6.41 µM]. In addition, the redox activity (% of DA3003) in test [5] is 3.32% [at 6.41 µM].

On to `Cc1cc(C)cc(C(=O)NOCCCCCC(=O)NO)c1`, for which the Potency result in test [1], in test [2], in test [4] and in test [5] was “inactive” each time.

In the case of `C[C@@H]1O[C@@H](O[C@H]2[C@@H]3C=CO[C@@H](O[C@@H]4O[C@H](CO)[C@@H](O)[C@H](O)[C@H]4O)[C@@H]3[C@@]3(CO)O[C@@H]23)[C@H](OC(=O)/C=C/c2ccc(O)c(O)c2)[C@H](O)[C@H]1O`, the Potency entry in test [1], in test [2], in test [4] and in test [5] was “inactive” each time. Besides, in test [6], the Potency is 793 nM (active).

`Cn1nnc(-c2ccc(-c3ccc(N4C[C@H](CO)OC4=O)cc3F)cn2)n1`: the Potency result in test [1], in test [2], in test [6], in test [4] and in test [5] was “inactive” each time.

In the case of `c1ccc(-c2csc(N3CCOCC3)n2)cc1`, the Potency entry in test [1], in test [2], in test [4] and in test [5] was “inactive” each time.

With `C[C@H]1O[C@@H](O[C@H]2CC[C@@]3(C)C(CC[C@]4(C)C3CC=C3C5CC(C)(C)CC[C@]5(C(=O)O)CC[C@]34C(=O)O)C2(C)C)[C@H](O)[C@@H](O)[C@@H]1O` (some centres undefined), the Potency result in test [1], in test [2], in test [4] and in test [5] was “inactive” each time.
